# In the library only some 7.9% were active in any assay of this set; here they are far more common.
# KB-3-1 tox: kills parental KB-3-1 adenocarcinoma cells; KB-3-1 viability, CellTiter-Glo ATP luminescence, 72 h; Potency, µM (doses to about 46.1 µM), hits mostly cytotoxic; AID 1347075; hit rate 1.4% among 400,000; further: on the % scale 0 is the no-effect control and ±100 the full control effect; nearly all actives have a fitted effect of over 60% in size
#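 Cells are dispensed, compounds pinned in, plates held at 37 °C for 72 h, then CellTiter-Glo is added and luminescence read after 10 minutes. Cell line: parental KB-3-1 in phenol-red-free DMEM, 10% FBS.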
# HT1080-NT tox: kills 2HG-producing HT-1080-NT fibrosarcoma cells; hit rate 1.6% among 360,000; Potency, µM (highest dose often 46.1 µM), for inactives: at the highest dose activity, negative = less viability, usual class: cytotoxic; HT-1080-NT fibrosarcoma viability, CellTiter-Glo ATP luminescence, 48 h;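 further: NT is the 2HG producing partner of a matched IDH1 knockdown line; 0% = DMSO-treated cells and -100% = media-only wells without cells; nearly all actives have a fitted effect of over 55% in size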
#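 750 cells/well, RPMI + 5% FBS; 2 h settle, compound pin-transfer, 48 h at 37 degrees C. CellTiter-Glo 10 min RT, luminescence. Normalized to DMSO and media-only wells.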
# SW480 rereplic: induces DNA re-replication in SW480 colon adenocarcinoma cells; Potency, µM (series often up to 46.1 µM), inactives show at the highest dose re-replication activation, hits mostly activators; hit rate 1.8% among 340,000; SW480 DNA re-replication, Hoechst DNA content imaging, 48 h; further: % of control where 0% means no effect; nearly all actives have a fitted effect of over 55% in size
#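 Image-based DNA-content assay: after two days of treatment, nuclei were labelled with the DNA dye Hoechst and imaged, and hits were compounds raising the count of nuclei showing high fluorescence intensity.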
# MCF10A rereplic: induces DNA re-replication in MCF 10a normal breast cells; MCF 10A DNA re-replication, Hoechst nuclear intensity, 48 h; Potency, µM (titrated, usually from 46.1 µM), inactives show top-dose activity, positive = re-replication, hits mostly activators; hit rate 2.9% among 350,000; further: % of control where 0% means no effect; nearly all actives have a fitted effect of over 50% in size
# KB-V1 MDR tox: KB-V1 MDR subline cytotoxicity. AID 1347076. Potency, µM (top dose mostly 46.1 µM), most hits filed as cytotoxic. KB-V1 MDR cells viability, CellTiter-Glo, 72 h. hit rate 3.4% among 400,000; further: on the % scale 0 is the no-effect control and ±100 the full control effect; nearly all actives have a fitted effect of over 60% in size
#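 Following 72 h at 37 degrees C with compound, KB-V1 cell viability was read by CellTiter-Glo luminescence, medium being phenol-red-free DMEM plus 10% FBS; concentration-response parameters came from normalized, curve-fitted qHTS data.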
# HT1080 IDH1KD tx: toxicity to HT-1080 IDH1 knockdown cells (counter line); HT-1080 IDH1 knockdown viability, ATP luminescence, 48 h; Potency, µM (top dose mostly 46.1 µM), for the others: at the highest dose activity, negative = toxicity, hits mostly cytotoxic; hit rate 2% among 360,000; AID 686971;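 further: 0% = DMSO wells and -100% = cell-free medium wells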
#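 After a 2 h attachment period, IDH1KD HT-1080 cells took pin-transferred compound for 48 h at 37 °C; ATP-based luminescence after 10 min room-temperature reagent incubation reported viability.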
# * marks the source's active call; other numbers are inactive results; i = inactive; ? = inconclusive; . = no result given; [ ] = remark or other dose. The call rests on the fitted dose curve; in most records, active means well fitted curve in the direction sought with a large enough effect; inconclusive means small, poorly fitted or top-dose-only effect, or another doubt; inactive means no such curve, though single readings can be large; an effect the other way counts as inactive or inconclusive. Potency means the concentration at half of the fitted maximal effect.
SMILES,KB-3-1 tox,HT1080-NT tox,SW480 rereplic,MCF10A rereplic,KB-V1 MDR tox,HT1080 IDH1KD tx
COc1ccc(S(=O)(=O)N2CCOC2CNC(=O)C(=O)NCCN2CCOCC2)cc1 (configuration not stated),i,2%,-4%,-1%,?,1%
O=C(Cc1ccccc1)Nc1c(C(=O)N2CCN(c3ccc(F)cc3)CC2)oc2ccccc12,i,.,.,.,12µM*,.
O=C(Nc1cccc(NC(=O)c2ccc(-c3ccc(Br)cc3)o2)c1)c1ccccc1,i,10%,?,?,i,0%
Cc1cc(C)n(S(=O)(=O)/C=C/c2ccccc2)n1,?,2.8µM*,?,16µM*,?,?
COc1ccc(OC)c(NC(=O)CSc2c3c(nc4ccccc24)CCCC3)c1,i,.,.,.,i,.
COc1ccc(S(=O)(=O)N2CCCCC2)cc1NC(=O)COC(=O)c1ccco1,i,-2%,-5%,0%,i,9%
COc1ccccc1CNC(=O)c1cc2sccc2n1Cc1ccc(F)cc1,i,.,.,.,i,.
CCCCS(=O)(=O)/C=C\C=C/S(=O)(=O)CCCC,7.3µM*,6.5µM*,?,?,i,?
Cc1c(C(=O)O)sc2nc(/C=C/c3ccccc3OC(F)F)[nH]c(=O)c12,i,-8%,23µM*,26µM*,i,21%
COc1ccccc1-n1cc(-c2ccc(C)cc2)[nH]c1=S,?,10µM*,?,18µM*,23µM*,?
CCCCCCc1cc2cc(-c3nnc(-c4ccccc4OC)o3)c(=O)oc2cc1O,?,?,1.2µM*,6%,16µM*,?
Cc1cc(C)c2nc(Cl)c(CN(Cc3ccco3)C(=O)Nc3ccccc3C)cc2c1,i,5µM*,?,?,i,5.6µM*
CN1OC[C@@H]2CN(S(=O)(=O)c3ccccc3)[C@H](c3ccccc3Br)C[C@@H]21,i,10%,.,.,i,5%
CCCCC1C(=O)N(c2ccccc2)N(c2ccccc2)C1=O,i,21%,-1%,11%,i,-12%
O=[N+]([O-])c1cnccc1-n1nnc2ccccc21,i,?,.,.,?,?
COc1ccc(-c2nc3c(c(=O)[nH]c(=O)n3Cc3ccccc3)n2C)cc1,i,-6%,-7%,-1%,i,-3%
COc1ccc(-n2nnc3c(SC(C(C)=O)C(=O)N(C)C)ncnc32)cc1 (configuration not stated),i,3%,16%,-3%,i,18%
CCCC(=NCCc1c(C)[nH]c2ccccc12)C1=C(O)CC(c2ccccc2)CC1=O (configuration not stated),7.3µM*,?,6.5µM*,1.5µM*,5.2µM*,4.6µM*
O=C1CC(N2CCSCC2)C(=O)N1c1cccc(Cl)c1 (configuration not stated),i,-3%,?,0.82µM*,?,-5%
COc1ccc(C(=O)/C=C/c2cn(CC(O)CN3CCc4ccccc43)c3ccccc23)cc1OC (configuration not stated),i,.,.,.,?,.
COc1ccc(Cn2c(CCC(=O)Nc3ccc(CC#N)cc3)nc3cccnc32)cc1,i,?,11%,16%,2.6µM*,?
O=C(C[n+]1cc(-c2ccc(Cl)cc2)n2c1CCCCC2)c1ccccc1,?,-7%,-6%[9.22 µM],?,i,-14%
Cc1ccc([N+](=O)[O-])c(OCCn2cnc3ccccc32)c1,?,1%,3%,0%,15µM*,-2%
COC(=O)Cn1c(=O)c2cccn2c2ccc(F)cc21,i,.,.,.,i,.
CCCOc1ccccc1C1CC(=O)Nc2cc3c(cc21)OCCO3 (configuration not stated),1.3µM*,1.3µM*,?,?,2.6µM*,1.5µM*
SMILES,KB-3-1 tox,HT1080-NT tox,SW480 rereplic,MCF10A rereplic,KB-V1 MDR tox,HT1080 IDH1KD tx
COc1ccccc1N1CCN(S(=O)(=O)c2ccc(NC(C)=O)cc2)CC1,i,-3%,1%,3%,i,-4%
Nc1cccc2c1C(=O)N(C(=O)/C=C/c1cccc(F)c1)C2=O,?,18µM*,18µM*,?,?,16µM*
COC(=O)c1cc(Nc2nc3ccccc3nc2NS(=O)(=O)c2ccc(C)cc2)ccc1Cl,?,.,.,.,i,.
COc1ccccc1NC(=O)c1ccc(COc2ccc(C)c(C)c2)o1,i,.,.,.,i,.
c1ccc2c(c1)OCC(CNc1ncnc3sccc13)O2 (configuration not stated),1.6µM*,0.73µM*,0%,15%,?,1.2µM*
CCOC(=O)CSC1=C(C#N)C(c2ccc(Cl)cc2)CC(=O)N1 (configuration not stated),i,-10%,9%,2%,i,-5%
NC(=O)NN=C1CCC(OCc2ccccc2)CC1CC(=O)O (configuration not stated),i,15%,.,.,i,9%
COc1ccc(Cn2c(SCC#N)nc3ccc(N4CCOCC4)cc3c2=O)cc1,i,-20%,1%,21µM*,i,-16%
COc1ccc(NC(=S)NNc2ccc([N+](=O)[O-])cc2S(=O)(=O)Nc2ccc(C)cc2C)cc1,?,23µM*,4%,?,?,18µM*
CCOc1ccc(Nc2nc(N)nc(CSC(=S)N3CCOCC3)n2)cc1,i,-1%,3%,3%,?,-13%
CCSc1nc(-c2ccccc2)c(C#N)c(=O)[nH]1,i,-9%,20%,7.3µM*,i,-2%[9.24 µM]
COCCNS(=O)(=O)c1ccc(OCC(=O)OC)c(Cl)c1,i,6%,-15%,0%,i,10%
COc1ccc(-c2nc(N3CCCCCC3)sc2C(=O)c2ccccc2)cc1,i,-23%,6%,15µM*,i,-21%
Cc1ccc(C(=O)Nc2cccc3[nH]c(C(F)(F)F)nc23)cc1,16µM*,?,25%,?,18µM*,-40%
CCN(CC)C(=O)N1CCn2c(nc3ccccc32)C1,i,0%,-6%,-3%,i,-6%
CCOc1ccc(C(CC(=O)O)NC(=O)C(c2ccccc2)c2ccccc2)cc1OC (configuration not stated),i,10%,-8%,2%,i,24%
Cc1oc(-c2ccc3c(c2)OCCO3)cc1C(=O)NCC(=O)O,i,-1%,16%,-4%,i,-6%
O=C(CCC(=O)N1CCCCCC1)Nc1ccc([N+](=O)[O-])cc1,i,6.5µM*,18%,4%,i,?
COc1ccc(C)cc1NC(=O)c1cnc2ccc(C)cn2c1=O,i,.,.,.,i,.
COc1ccc(-c2coc3c2c(C)cc2oc(=O)c(CC(=O)O)c(C)c23)cc1,i,.,.,.,i,.
